According to PubChem BioAssay (NCI):
Compounds without any hit were thinned out: in the full panel of roughly 83,000, 20% have a hit.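 Method: cells in 96-well plates; compound added at one concentration; 48 h incubation; percent growth measured; values under 10 scored active.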 Values without a mark were called inactive. Calls of active or inactive are those of the source.

Assays:
Test in all cases: NCI-60 one-dose screen, 48 h (100 = growth as untreated, 0 = no growth, -100 = all killed)
[1] = tested on: HCT-15 colon; conditions: 10 µM unless noted
[2] = tested on: HT29 colon; conditions: 10 µM unless noted
[3] = tested on: SNB-75 CNS; conditions: 10 µM unless noted
[4] = tested on: SNB-19 CNS; conditions: 10 µM unless noted
[5] = tested on: U251 CNS; conditions: 10 µM unless noted
[6] = tested on: PC-3 prostate; conditions: 10 µM unless noted
[7] = tested on: SK-MEL-5 melanoma; conditions: 10 µM unless noted
[8] = tested on: UACC-62 melanoma; conditions: 10 µM unless noted
[9] = tested on: LOX IMVI melanoma; conditions: 10 µM unless noted
[10] = tested on: SK-MEL-28 melanoma; conditions: 10 µM unless noted
[11] = tested on: SK-MEL-2 melanoma; conditions: 10 µM
[12] = tested on: EKVX NSCLC; conditions: 10 µM unless noted
[13] = tested on: SN12C renal; conditions: 10 µM unless noted
[14] = tested on: UO-31 renal; conditions: 10 µM unless noted
[15] = tested on: TK-10 renal; conditions: 10 µM unless noted
[16] = tested on: ACHN renal; conditions: 10 µM unless noted
[17] = tested on: A498 renal; conditions: 10 µM unless noted
[18] = tested on: CCRF-CEM leukemia; conditions: 10 µM unless noted
[19] = tested on: MOLT-4 leukemia; conditions: 10 µM unless noted
[20] = tested on: CAKI-1 renal; conditions: 10 µM unless noted

Structure (SMILES)	growth [1]	growth [2]	growth [3]	growth [4]	growth [5]	growth [6]	growth [7]	growth [8]	growth [9]	growth [10]	growth [11]	growth [12]	growth [13]	growth [14]	growth [15]	growth [16]	growth [17]	growth [18]	growth [19]	growth [20]
O=CC(OC(=O)c1ccccc1)C(OC(=O)c1ccccc1)C(COC(c1ccccc1)(c1ccccc1)c1ccccc1)OC(=O)c1ccccc1 (centres undefined)	48.8%	52.6%	94%	78.8%	19%	3.19% (active)	70.3%	63.4%	13.8%	0.343% (active)	96.7%	88.8%	61.8%	19.8%	77.8%	60%	122%	-18.6% (active)	-14.6% (active)	–
[2H]C1([2H])[C@H](C)O[C@H](C)C([2H])([2H])N1c1ccc(NC(=O)c2cccc(-c3ccc(OC(F)(F)F)cc3)c2C)cn1	84.2%	61.2%	72.1%	65.7%	65.3%	62.1%	53.9%	52.8%	68.4%	89.2%	56.1%	61.4%	56.6%	54.5%	63.6%	78.1%	53.9%	64.3%	39.9%	–
Cc1cc(N(CCNc2ccnc3cc(Cl)ccc23)Cc2cccs2)nc(Cl)n1	1.01% (active)	-21.5% (active)	-84.5% (active)	38.3%	-57.3% (active)	21.1%	-31.2% (active)	13.4%	-74.4% (active)	-43.4% (active)	-58.2% (active)	33.9%	-15.9% (active)	-79.4% (active)	-93% (active)	-88% (active)	-6.31% (active)	-2.45% (active)	-38.2% (active)	–
CC1(C=O)NC(=O)NC1=O (centres undefined)	101%	99.2%	92.8%	103%	82%	88%	102%	99.2%	100%	112%	106%	99.6%	97.8%	96%	100%	104%	–	95.7%	89.9%	98.6%
NC(=O)c1n[nH]n2c1nc(=O)c1c3c(sc12)CCCC3	107%	106%	102%	104%	97%	85.3%	-31.5% (active)	103%	99.3%	120%	106%	101%	101%	84.4%	106%	111%	115%	84.2%	100%	–
COc1ccc(-c2nc(N)ncc2Oc2ccccc2OC)c(O)c1	17.2%	10.3%	10.8%	41.5%	30.6%	31%	25%	51%	34%	63.1%	17.4%	40.1%	48.7%	46%	55.9%	43.5%	34.3%	19.7%	26.9%	–
C=C1[C@@H](O)C[C@H]2C(C)(C)C[C@H](Cl)C[C@]2(C)[C@H]1C[C@H](O)[C@H]1CC(=O)NC1=O	-13.7% (active)	-23.6% (active)	-37.2% (active)	-20.7% (active)	-16.8% (active)	-19% (active)	-70.1% (active)	-72.4% (active)	-71.9% (active)	-26.1% (active)	-70.4% (active)	-25.1% (active)	-28.9% (active)	-26.1% (active)	-18.6% (active)	-26.2% (active)	–	0.532% (active)	-11.2% (active)	1.87% (active)
CC(CCCC(=O)O)c1ccoc1 (centres undefined)	102%	95.5%	92.6%	111%	109%	98.4%	106%	107%	97.8%	109%	105%	96%	105%	86.2%	98.3%	111%	110%	109%	109%	–
CCN(CCN(C)C)C(=O)CNCc1cc(C(N)=O)ccn1	102%	80%	98.6%	104%	87.5%	79.5%	95.4%	105%	99.5%	110%	94.8%	104%	98.8%	93.2%	96.4%	108%	–	93.6%	99.8%	105%
C=CC[n+]1c(/C=C2\Sc3ccccc3N2C)sc(-c2ccccc2)c1-c1ccccc1	26.2%	6.28% (active)	12%	26.8%	15.1%	17.9%	-97.8% (active)	13.8%	10.9%	33.5%	-15.5% (active)	16.5%	8.01% (active)	6.58% (active)	-6.28% (active)	8.86% (active)	7.29% (active)	23.2%	-4.71% (active)	–
CCN1CCN(c2nc(C)cc(N(CCCNc3ccnc4cc(Cl)ccc34)Cc3ccc4c(c3)OCO4)n2)CC1	-32.9% (active)	-26.2% (active)	-53.5% (active)	24.8%	-73.7% (active)	24.7%	-97.6% (active)	-52.9% (active)	-84.4% (active)	-64.1% (active)	-60.1% (active)	35.8%	30.1%	-86.8% (active)	-70.7% (active)	-25% (active)	-27.7% (active)	-13.5% (active)	-14.1% (active)	–
C=CCC(=O)N[C@H](/C=C/C(=O)O)Cc1ccc(-c2cc(Cl)cc(Cl)c2)cc1	98.1%	97.8%	87%	97.9%	83%	80.6%	95.7%	86.8%	96.9%	112%	101%	95.9%	100%	81%	104%	102%	–	102%	91.2%	86.3%
COc1ccc(C2CC(=O)c3c(O)c(OC)c(OC)c(OC)c3O2)cc1O (centres undefined)	9.19% (active)	101%	39.9%	36.9%	25.7%	31.2%	18.9%	35.2%	40.9%	52.9%	48.8%	50.4%	45.4%	51.6%	70.6%	40.4%	–	24.2%	22%	38.9%
CC(C)OP(=O)(CCC(=O)c1c[nH]c2ccccc12)OC(C)C	104%	97.2%	82.6%	104%	90.1%	73.2%	110%	97%	96.2%	121%	98.9%	96.5%	103%	82.9%	97.8%	101%	104%	75.7%	93.3%	–
CN1CCN(Cc2ccc(NC(=O)c3[nH]ncc3Nc3ncnc4sc5c(c34)CCCC5)cc2)CC1	-69.3% (active)	-36.9% (active)	-94.2% (active)	-88.8% (active)	-84.2% (active)	-77.8% (active)	-99.9% (active)	4.67% (active)	-91.7% (active)	-78.9% (active)	-53.7% (active)	-71.2% (active)	-44.2% (active)	-82.9% (active)	-96.6% (active)	-100% (active)	-60.5% (active)	-16.2% (active)	-62.5% (active)	–
O=C1CC(c2ccc3c(c2)OCO3)c2ncn(-c3ccc(Cl)cc3)c2N1 (centres undefined)	24.2%	10.9%	30.1%	47.8%	21.9%	45.1%	24.8%	34.4%	51.7%	55.4%	43.4%	68.2%	56.6%	61.3%	67.9%	53.9%	–	28.2%	32%	37.1%
